{"source": "PubChem BioAssay (Tox21)", "note": "Several values for one entry are separate records, joined by “and”; a condition that tells them apart may be missing. Equal entries are not always repeated. Records with an inconclusive call do not appear. More than one record can exist for a structure, and the calls need not agree. Activity calls are given as the source filed them. Calls follow the shape of the dose curve; as a rule, active = well fitted cell-killing curve with a large enough effect in the repeat runs; inconclusive = weak or mixed curves, or effect the other way; inactive = flat fitted curve, though single readings scatter. % is scaled to controls: 0 for no effect and ±100 for the full control effect; potency is read from the fitted curve at half-maximal effect.", "data": [{"assay": "qHTS assay to identify small molecule antagonists of the androgen receptor (AR) signaling pathway using the MDA cell line in the presence of 0.5 nM R1881 - cell viability counter screen (AID 1259242); also: nearly all actives have a fitted effect of over 45% in size", "conditions": "MDA-kb2 viability, CellTiter-Fluor protease fluorescence, 16 h; series mostly up to 92.4 µM; viability change, negative = cytotoxic: at the top concentration", "how_it_was_run": "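Steps: plate MDA-kb2 cells, rest 5 hr at 37C without CO2; pin in compounds in DMSO; add R1881 to 0.5 nM final; incubate 16 hr; add CellTiter-Fluor, 30 min; read fluorescence.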", "values": [{"smiles": "Cc1cc(C)c(/C=C2\\C(=O)Nc3ccccc32)[nH]1", "viability change, negative = cytotoxic": "0.882% [at 42.5 µM] (inactive)"}, {"smiles": "CCCCC(CC)CN1CN(CC(CC)CCCC)CC(C)(N)C1", "note": "(stereo not drawn)", "Potency": "26.6 µM (active)"}, {"smiles": "COC1=C(OC)C(=O)C(CCCCCCCCCCO)=C(C)C1=O", "viability change, negative = cytotoxic": "-23.5% [at 42.5 µM] (inactive)"}, {"smiles": "Cc1cc(=O)oc2cc(O)cc(O)c12", "viability change, negative = cytotoxic": "11.8% (inactive)"}, {"smiles": "CC(=O)c1ccc(C(C)=O)cc1", "viability change, negative = cytotoxic": "3.04% (inactive)"}, {"smiles": "NC(=S)NC(N)=S", "viability change, negative = cytotoxic": "0.0939% (inactive)"}, {"smiles": "CC(=O)OCC=C(C)C", "viability change, negative = cytotoxic": "1.7% [at 42.5 µM] (inactive)"}, {"smiles": "O=C(/C=C/c1ccccc1)OC/C=C/c1ccccc1", "viability change, negative = cytotoxic": "4.58% (inactive)"}, {"smiles": "Cc1c2ccccc2c(C)c2c1ccc1ccccc12", "Potency": "inactive and 61.1 µM (active)"}, {"smiles": "CCCCCCCC/C=C\\CCCCCCCCN", "viability change, negative = cytotoxic": "5.04% [at 42.5 µM] (inactive)"}, {"smiles": "CC(C)=CCNc1ncnc2c1ncn2[C@@H]1O[C@H](CO)[C@@H](O)[C@H]1O", "viability change, negative = cytotoxic": "-6.22% [at 42.5 µM] (inactive)"}, {"smiles": "CN(C)CCN1CCN(c2cccc(Cl)c2)C1=O", "viability change, negative = cytotoxic": "-0.714% [at 42.5 µM] (inactive)"}, {"smiles": "CCCCCCCCCCOC(=O)c1ccccc1C(=O)OCCCCCCCC", "viability change, negative = cytotoxic": "0.303% (inactive)"}, {"smiles": "CC(C)OC(=O)C(O)(CC(=O)O)CC(=O)O", "viability change, negative = cytotoxic": "0.64% (inactive)"}, {"smiles": "O=S(=O)(O)c1ccc(Nc2nc(Nc3ccc(/C=C/c4ccc(Nc5nc(Nc6ccc(S(=O)(=O)O)cc6)nc(N(CCO)CCO)n5)cc4S(=O)(=O)O)c(S(=O)(=O)O)c3)nc(N(CCO)CCO)n2)cc1", "viability change, negative = cytotoxic": "10.6% [at 42.5 µM] (inactive)"}, {"smiles": "Cc1cccc(C)c1NC(=O)c1ccc(N)cc1", "viability change, negative = cytotoxic": "-2.97% [at 42.5 µM] (inactive)"}, {"smiles": "CCOC(=O)NNc1ccc(N(CC)CC(C)O)nn1", "note": "(stereo not drawn)", "viability change, negative = cytotoxic": "2.87% [at 42.5 µM] (inactive)"}, {"smiles": "CC1(C)[C@@H](O)CC[C@]2(C)[C@H]3C(=O)C=C4[C@@H]5C[C@@](C)(C(=O)O)CC[C@]5(C)CC[C@@]4(C)[C@]3(C)CC[C@@H]12", "viability change, negative = cytotoxic": "-3.43% (inactive)"}, {"smiles": "O=C(O)Cc1ccccc1Nc1c(Cl)cccc1Cl", "Potency": "inactive"}, {"smiles": "c1ccsc1", "viability change, negative = cytotoxic": "0.823% (inactive)"}, {"smiles": "NC(=O)c1cccc([N+](=O)[O-])c1", "viability change, negative = cytotoxic": "-0.23% (inactive)"}, {"smiles": "CCc1cccc(CC)c1NC(=O)CN(CC(=O)O)CC(=O)O", "viability change, negative = cytotoxic": "4.53% [at 42.5 µM] (inactive)"}, {"smiles": "Clc1sc(Cl)c(Cl)c1Cl", "viability change, negative = cytotoxic": "0.178% (inactive)"}, {"smiles": "CCN(CC)c1ccc2c(-c3ccc(S(=O)(=O)O)cc3S(=O)(=O)[O-])c3ccc(=[N+](CC)CC)cc-3oc2c1", "Potency": "25.1 µM (active)"}, {"smiles": "OC[C@H]1O[C@H](O[C@H]2O[C@H](CO)[C@@H](O)[C@H](O)[C@H]2O)[C@H](O)[C@@H](O)[C@@H]1O", "viability change, negative = cytotoxic": "1.28% (inactive)"}, {"smiles": "CC(CO)Oc1ccccc1", "note": "(stereo not drawn)", "viability change, negative = cytotoxic": "-0.506% (inactive)"}, {"smiles": "COc1c(C)c2c(c(O)c1C/C=C(\\C)CCC(=O)OCCN1CCOCC1)C(=O)OC2", "viability change, negative = cytotoxic": "0.717% [at 42.5 µM] (inactive)"}, {"smiles": "Nc1cc(Cl)c(O)c(Cl)c1", "viability change, negative = cytotoxic": "9.49% (inactive)"}, {"smiles": "CCCc1ccc(OCC(=O)N2CCN(C(=O)COc3ccc(CCC)cc3OC)CC2)c(OC)c1", "viability change, negative = cytotoxic": "-10% [at 42.5 µM] (inactive)"}, {"smiles": "CN(C)Cc1ccccc1O", "viability change, negative = cytotoxic": "3.85% (inactive)"}, {"smiles": "ClCCl", "viability change, negative = cytotoxic": "1.65% (inactive)"}, {"smiles": "CCCCCCOC(=O)C(C)CC", "note": "(stereo not drawn)", "viability change, negative = cytotoxic": "4.28% (inactive)"}, {"smiles": "Cc1c(N)cccc1C(F)(F)F", "viability change, negative = cytotoxic": "6.55% [at 42.5 µM] (inactive)"}, {"smiles": "COC(=O)Nc1nc2ccc(C(=O)c3ccccc3)cc2[nH]1", "viability change, negative = cytotoxic": "-2.76% [at 42.5 µM] (inactive)"}, {"smiles": "CCN1C(=O)c2ccccc2C1Nc1ccc(OCCN2CCCCC2)cc1", "note": "(stereo not drawn)", "viability change, negative = cytotoxic": "-3.38% [at 42.5 µM] (inactive)"}, {"smiles": "CCOc1ccc2ccccc2c1C(=O)N[C@@H]1C(=O)N2[C@@H]1SC(C)(C)[C@@H]2C(=O)O", "viability change, negative = cytotoxic": "5.08% [at 42.5 µM] (inactive)"}, {"smiles": "Nc1ccc(C(=O)O)c(O)c1", "viability change, negative = cytotoxic": "13.1% [at 42.5 µM] (inactive)"}, {"smiles": "O[C@@H]([C@H](O)[C@H](O)CBr)[C@H](O)CBr", "viability change, negative = cytotoxic": "-3.84% (inactive)"}]}]}
